Experimental findings from PMC5540273 (PLoS ONE, 2017) are described below.

Among the test systems are LCK; LIMK1; LIMK2; LRRK2; LTK; LYN; MAK; MAP3K15; MAP3K1; MAP3K2; MAP3K3; MAP3K4; MAP4K2; MAP4K3; MAP4K4; MAP4K5; MAPKAPK2.
What all share (settings): concentration: 1 μM, replicates: in singlicate; n = 1
For a further assay, the system named is T1, LKB1.
T1 construct: gene STK11

A further assay deals with T2, LOK.
T2 construct: gene STK10

The next assay has as its system T3, LZK.
T3 construct: gene MAP3K13

Molecules are shown by their SMILES.
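Further: KINOMEscan kinase panel screen.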

Turning to `c1ccc(Oc2ccc(Nc3ccnc4cc(-c5ccc(CN6CCCCC6)o5)ccc34)cc2)nc1` [GW567143], the “%Inh” value is 88% in the assay on LCK; 0% in the assay with LIMK1; 0% in the assay on LIMK2; 6% in the assay on LKB1; 39% with LOK; 35% in the assay with LRRK2. Further, the “%Inh” value in the assay on LTK came out at 0%; with LYN it was 6%; in the assay on LZK it was 12%; in the assay on MAK, 4%; in the assay with MAP3K15 it was 18%; in the assay on MAP3K1 it was 8%. For the same molecule, the “%Inh” value in the assay on MAP3K2 stood at 0%; with MAP3K3 it was 0%; with MAP3K4, 0%; with MAP4K2, 0%; with MAP4K3, 0%; in the assay on MAP4K4 it was 13%. In addition, the results for the “%Inh” value with MAP4K5 and with MAPKAPK2 were 81% and 3%, respectively.

`Fc1cc(Cl)ccc1Nc1ccnc2cc(-c3ccc(CN4CCSCC4)o3)ccc12` [GW560106]: the “%Inh” value is recorded as 98.4% with LCK; 0% with LIMK1; 0% with LIMK2; 11% in the assay with LKB1; 73% in the assay on LOK; 22% in the assay with LRRK2. In addition, the “%Inh” value was 61% with LTK; 74% in the assay with LYN; 32% with LZK; 32% in the assay with MAK; 0% in the assay with MAP3K15; 6% in the assay on MAP3K1. Moreover, the “%Inh” value was 0% in the assay with MAP3K2; 0% in the assay on MAP3K3; 0% with MAP3K4; 0% in the assay on MAP4K2; 8% with MAP4K3; 40% in the assay with MAP4K4. Further, the figures for the “%Inh” value in the assay on MAP4K5 and in the assay on MAPKAPK2 were 50% and 5%, respectively.

`Cc1ccc(O)cc1Nc1ccnc2cc(-c3ccc(CN4CCCCC4)o3)ccc12` [GW557777]: the “%Inh” value in the assay with LCK is listed as 99.7%; with LIMK1, 6%; in the assay with LIMK2 it was 8%; in the assay on LKB1, 0%; in the assay on LOK, 17%; in the assay with LRRK2, 19%. Moreover, the “%Inh” value stood at 0% in the assay on LTK; 95.3% in the assay on LYN; 0% with LZK; 0% in the assay with MAK; 7% in the assay with MAP3K15; 67% in the assay on MAP3K1. Moreover, the “%Inh” value in the assay on MAP3K2 is reported as 29%; with MAP3K3, 7%; in the assay with MAP3K4 it was 0%; in the assay with MAP4K2, 29%; in the assay on MAP4K3, 0%; with MAP4K4, 2%. Also, the “%Inh” value in the assay on MAP4K5 is recorded as 3%; with MAPKAPK2, 0%.

Turning to `O=C(O)C(F)(F)F.O=c1[nH]ccc2nc(N[C@@H]3CCNC3)nc(Nc3cc(Cl)cc(Cl)c3)c12` [GSK2188764], the “%Inh” value in the assay with LCK is 0%; with LIMK1, 19%; in the assay on LIMK2 it was 13%; in the assay with LKB1 it was 43%; in the assay on LOK, 70%; in the assay on LRRK2 it was 97.3%. Moreover, the “%Inh” value in the assay with LTK was determined as 31%; in the assay with LYN, 21%; in the assay with LZK, 7%; with MAK, 16%; in the assay with MAP3K15 it was 26%; with MAP3K1 it was 24%. In addition, the “%Inh” value was found to be 81% in the assay on MAP3K2; 78% with MAP3K3; 19% in the assay with MAP3K4; 99.9% in the assay on MAP4K2; 77% in the assay with MAP4K3; 94.1% in the assay on MAP4K4. Further, the “%Inh” value was found to be 76% with MAP4K5 and 31% in the assay on MAPKAPK2.

For `Nc1ncc(-c2ccc3nccc(-c4ccncc4)c3c2)cc1S(=O)(=O)N1CCCCC1` [GSK1693850], the “%Inh” value amounted to 24% with LCK; 0% with LIMK1; 22% in the assay with LIMK2; 0% in the assay on LKB1; 7% with LOK; 0% in the assay on LRRK2. For the same molecule, the “%Inh” value in the assay on LTK is reported as 6%; with LYN, 16%; in the assay with LZK, 0%; with MAK, 16%; with MAP3K15 it was 0%; with MAP3K1, 9%. The “%Inh” value with MAP3K2 is 0%; in the assay on MAP3K3, 1%; with MAP3K4, 14%; with MAP4K2, 16%; in the assay on MAP4K3 it was 0%; in the assay with MAP4K4, 5%. For the same molecule, the “%Inh” value in the assay on MAP4K5 is 6%; in the assay on MAPKAPK2, 5%.

`Cc1cc(-c2ccnc(Nc3cccc(C#N)c3)n2)cc(C)c1O` [GSK1440913]: the “%Inh” value with LCK turned out to be 18%; with LIMK1, 14%; with LIMK2, 42%; in the assay on LKB1, 86%; with LOK it was 17%; with LRRK2 it was 0%. For the same molecule, the “%Inh” value in the assay with LTK was found to be 0%; with LYN, 20%; in the assay on LZK it was 0%; with MAK, 36%; with MAP3K15, 0%; in the assay with MAP3K1, 22%. Also, the “%Inh” value in the assay on MAP3K2 is reported as 2%; in the assay with MAP3K3, 1%; in the assay on MAP3K4 it was 18%; in the assay on MAP4K2, 30%; with MAP4K3 it was 18%; with MAP4K4 it was 76%. For the same molecule, the figures for the “%Inh” value with MAP4K5 and with MAPKAPK2 were 12% and 0%, respectively.

Consider `COc1cc(Nc2nccc(N3CCC(NS(=O)(=O)c4ccc(NC(C)=O)cc4)CC3)n2)cc(OC)c1OC` [GSK1379825], for which the “%Inh” value in the assay with LCK stood at 18%; in the assay with LIMK1 it was 93%; in the assay on LIMK2, 100%; with LKB1, 0%; in the assay with LOK, 2%; in the assay on LRRK2, 29%. Further, the “%Inh” value with LTK is 0%; in the assay on LYN, 56%; in the assay on LZK, 27%; in the assay with MAK, 61%; with MAP3K15, 0%; in the assay on MAP3K1 it was 11%. Moreover, the “%Inh” value in the assay on MAP3K2 worked out at 18%; with MAP3K3, 0%; in the assay with MAP3K4 it was 31%; with MAP4K2 it was 0%; in the assay on MAP4K3 it was 40%; in the assay with MAP4K4, 68%. Moreover, the “%Inh” value is recorded as 53% in the assay on MAP4K5 and 0% in the assay on MAPKAPK2.

Take `Cc1cccc(Nc2nc(N[C@H]3CCCC[C@H]3N)ncc2C(N)=O)c1.Cl` [GSK986310]: the “%Inh” value in the assay with LCK came to 47%; in the assay on LIMK1, 15%; with LIMK2, 18%; with LKB1, 0%; with LOK, 0%; in the assay with LRRK2, 21%. Also, the “%Inh” value with LTK is given as 52%; in the assay with LYN it was 34%; with LZK, 0%; in the assay with MAK, 27%; in the assay with MAP3K15 it was 16%; with MAP3K1, 17%. In addition, the “%Inh” value in the assay on MAP3K2 turned out to be 84%; in the assay with MAP3K3, 71%; in the assay on MAP3K4 it was 0%; in the assay with MAP4K2 it was 98.4%; in the assay with MAP4K3, 31%; with MAP4K4, 74%. Further, the “%Inh” value in the assay with MAP4K5 is listed as 34%; with MAPKAPK2 it was 19%.

Take `Cc1ccc(NC(=O)c2cccc(N3CCCCC3)c2)cc1-c1ccc(C(=O)NCC2CC2)cc1` [GSK1917008]: the “%Inh” value is 38% in the assay with LCK; 8% in the assay on LIMK1; 100% in the assay with LIMK2; 0% in the assay with LKB1; 32% in the assay with LOK; 22% with LRRK2. Besides, the “%Inh” value in the assay with LTK is on record as 7%; in the assay with LYN it was 0%; with LZK, 0%; in the assay on MAK, 24%; with MAP3K15 it was 11%; in the assay on MAP3K1, 17%. In addition, the “%Inh” value was 0% in the assay with MAP3K2; 0% with MAP3K3; 28% with MAP3K4; 5% in the assay on MAP4K2; 80% in the assay on MAP4K3; 16% in the assay on MAP4K4. Also, the “%Inh” value in the assay on MAP4K5 is on record as 22%; with MAPKAPK2 it was 18%.
